Measurements reported in the supplement of paper PMC3545927.
The other results are listed elsewhere or left out. How many sequences the whole screen found active is unknown.

Target: furin, P09958
Experiment: furin cleavage Z-score vs untreated control; higher = more cleavage, active = 3.5 or more, inactive = 1 or less, 8 variable residues between constant flanks
In short: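 Magnetic beads held 8-mer peptides by the N-terminus, each fused to a cDNA oligonucleotide, and purified furin was added for 7.5, 15 or 30 min. Released DNA was sequenced after PCR adapter tagging. The cleavage Z-score is the log count relative to furin-free reactions, lowess-adjusted and divided by median absolute deviation.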
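Note: purified furin at 1:10 enzyme:substrate in 50 mM HEPES pH 7.5.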

Chain of furin, P09958 (P09958 whole entry): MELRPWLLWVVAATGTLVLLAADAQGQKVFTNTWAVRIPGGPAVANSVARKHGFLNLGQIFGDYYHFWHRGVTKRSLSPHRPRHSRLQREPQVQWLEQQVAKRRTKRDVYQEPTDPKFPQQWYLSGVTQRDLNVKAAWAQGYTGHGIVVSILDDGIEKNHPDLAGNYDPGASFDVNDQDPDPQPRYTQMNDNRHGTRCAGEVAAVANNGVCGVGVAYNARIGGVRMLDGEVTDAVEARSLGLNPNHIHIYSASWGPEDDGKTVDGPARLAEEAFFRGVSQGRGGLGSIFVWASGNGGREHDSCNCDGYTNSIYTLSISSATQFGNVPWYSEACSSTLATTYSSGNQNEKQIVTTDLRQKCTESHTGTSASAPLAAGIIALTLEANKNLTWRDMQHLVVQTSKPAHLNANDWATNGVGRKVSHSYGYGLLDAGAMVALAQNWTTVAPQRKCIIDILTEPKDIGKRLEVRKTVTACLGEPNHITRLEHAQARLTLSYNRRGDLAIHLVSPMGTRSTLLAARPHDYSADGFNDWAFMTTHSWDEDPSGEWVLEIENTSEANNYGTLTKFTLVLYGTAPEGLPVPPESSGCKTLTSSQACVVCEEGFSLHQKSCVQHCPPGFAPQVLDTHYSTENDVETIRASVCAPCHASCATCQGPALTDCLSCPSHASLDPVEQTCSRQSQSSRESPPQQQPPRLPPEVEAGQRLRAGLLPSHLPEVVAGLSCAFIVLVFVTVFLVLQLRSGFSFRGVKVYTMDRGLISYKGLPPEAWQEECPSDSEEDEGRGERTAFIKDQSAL

| Sequence | furin cleavage Z-score (7.5 min) | furin cleavage Z-score (15 min) | furin cleavage Z-score (30 min) |
| --- | --- | --- | --- |
| CAVVCCSMYYAGNASASA [HC2069] | -0.54 (inactive) | -0.258 (inactive) | -1.53 (inactive) |
| CAYVQMVIIKAGNASASA [HC627] | -1.63 (inactive) | -1.94 (inactive) | -0.568 (inactive) |
| CAKQFRALRSAGNASASA [FS-1595] | 4.54 (active) | 5.86 (active) | 4.56 (active) |
| CAAGTRTIASAGNASASA [HC703] | 0.83 (inactive) | 0.675 (inactive) | 0.11 (inactive) |
| CAAGRRALRSAGNASASA [FS-1182] | 4.32 (active) | 4.3 (active) | 3.06 |
| CAKNGRPLRSAGNASASA [FS-341] | 0.926 (inactive) | 2.59 | 0.891 (inactive) |
| CAQLVRALRSAGNASASA [FS-848] | 7.22 (active) | 7.99 (active) | 7.1 (active) |
| CAGCPERLASAGNASASA [HC386] | 1.74 | 0.605 (inactive) | -0.259 (inactive) |
| CAVYVRVSRFAGNASASA [FS-518] | 3.44 | 4.83 (active) | 6.25 (active) |
| CAREARAVIFAGNASASA [FS-3186] | -0.327 (inactive) | -0.0656 (inactive) | 2.23 |
| CAVYARVSRFAGNASASA [FS-517] | 0.958 (inactive) | 0.514 (inactive) | 2.26 |
| CASRLRFDRFAGNASASA [FS-505] | -0.495 (inactive) | 0.902 (inactive) | -0.181 (inactive) |
| CALRIRNVRFAGNASASA [FS-1465] | 2.76 | 6.35 (active) | 7.62 (active) |
| CAVRARFVRFAGNASASA [FS-1433] | 9.46 (active) | 9.43 (active) | 8.99 (active) |
| CAVRCCSMSYAGNASASA [HC2013] | 0.204 (inactive) | -0.014 (inactive) | 0.753 (inactive) |
| CAALEVVTSTAGNASASA [HC2263] | 0.411 (inactive) | -0.918 (inactive) | -0.927 (inactive) |
| CADSDAESYSAGNASASA [HC1350] | -0.915 (inactive) | -2 (inactive) | -1.07 (inactive) |
| CAHTPCSAHLAGNASASA [HC2475] | -0.788 (inactive) | -1.31 (inactive) | -0.643 (inactive) |
| CARPARLVPAAGNASASA [FS-2398] | -0.162 (inactive) | -1.02 (inactive) | -0.581 (inactive) |
| CARPARSVGSAGNASASA [FS-2736] | 6.91 (active) | 7.69 (active) | 6.7 (active) |
| CARPARSGGPAGNASASA [FS-2735] | -0.759 (inactive) | -1.01 (inactive) | -0.741 (inactive) |
| CAAQKRSVGSAGNASASA [FS-2626] | 0.58 (inactive) | 0.683 (inactive) | -0.853 (inactive) |
| CARPARSVSKAGNASASA [FS-2498] | 4.36 (active) | 6.03 (active) | 6.77 (active) |
| CAWNKRKKRQAGNASASA [FS-968] | 13.9 (active) | 14.4 (active) | 10.5 (active) |
| CAKKHKKKRVAGNASASA [FS-1538] | -1.41 (inactive) | -0.885 (inactive) | 0.391 (inactive) |
| CAEMKRKKRVAGNASASA [FS-1521] | 6.73 (active) | 7.44 (active) | 8.54 (active) |
| CATHSRKKRQAGNASASA [FS-201] | 8.08 (active) | 7.91 (active) | 8.14 (active) |
| CASTPCSDHLAGNASASA [HC2531] | 0.0703 (inactive) | 0.929 (inactive) | -0.421 (inactive) |
